Results filed as inconclusive are left out. Active and inactive are the calls of the source.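 How the source made its calls, unless noted: active means viability at or below 30% in both replicate assays; inconclusive means viability at or below 30% in just one of the two assays; inactive means the rest.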
How the values were obtained:
[1] = reducers of endogenous Her2 protein level, primary screen, SKBR3 breast tumor cells, AlphaScreen, ATP viability (AID 461;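 active means Her2 level under about 52% in both replicate screens, with viability over 70% of control, limit read from the data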;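 on Her2 level: lower value means less Her2 protein in the cells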;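 on viability: percent of carrier control wells set as 100% viability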); settings: 18-24 h, measured here: SKBR3 viability, ATP luminescence, at 10 µM
[2] = molecular target: Receptor tyrosine-protein kinase erbB-2 (Homo sapiens) (UniProt P04626); test: as above; settings: 18-24 h, at 10 µM, stronger effect = lower value
[3] = SK-BR-3 cell growth inhibitors, pilot screen, 24 h, human (AID 572;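 active means viability at or below 10% of carrier control in both of two separate runs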;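 further: compound exposure lasted between 18 and 24 h rather than exactly 24 h; 100% = carrier-treated control wells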); settings: SK-BR-3 viability, CellTiter-Glo luminescence, at 10 µM, stronger effect = lower value
[4] = HUVEC growth inhibition – cell-based, human, primary screen (AID 575); settings: HUVEC proliferation, CellTiter-Glo luminescence, 72 h; at 10 µM; stronger effect = lower value;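 further: 100% = median of untreated cell wells with 0.1% DMSO on each plate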
[5] = growth inhibitors of H69AR lung tumor, primary screen, human, duplicate replicates (AID 580;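 active means viability at or under a set limit in both replicates, limit being median viability minus 3 SD, cut at about 48% in these data, passing the limit was not always enough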;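 further: 100% = mean luminescence of untreated wells and 0% = no signal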); settings: H69AR lung tumor cells viability, ATP luminescence, 72 h; at 10 µM; stronger effect = lower value
[6] = reversal of MRP1-mediated doxorubicin resistance, pilot screen, H69AR cells, doxorubicin co-treatment (AID 601;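 active means viability loss from added drug above about 55%, and viability with drug at most 40%, in both replicates, limit read from the data, passing the limit was not always enough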); settings: CellTiter-Glo, 72 h, at 10 µM; for differential viability (reversal): stronger effect = higher value
[7] = 384-well plate pilot, post-Golgi transport modulator project, inhibition of yeast transport mutant growth (AID 636; in the data active means inhibition above about 31%); settings: absorbance 615 nm, about 18 h, stronger effect = higher value
[8] = growth suppression of yeast trafficking mutant, preliminary HTS, modulators of trafficking downstream of Golgi apparatus project, 1536-format plate, OD 615 nm (AID 637; in the data active means inhibition above about 30%); settings: yeast transport mutant growth, absorbance 615 nm, 18 h; stronger effect = higher value
[9] = OD615 S. cerevisiae growth inhibition, permissive medium, pilot counter-assay, permissive growth control for S. cerevisiae lifespan shortening project (AID 705;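 active means growth inhibition above 25% in both replicates, a cutoff set 3 SD above the mean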); settings: OD615, 24 h, at 10 µM, stronger effect = higher value
[10] = Restrictive medium S. cerevisiae growth inhibition, OD615, pilot screen of yeast lifespan reduction project, restrictive growth control (AID 706;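 active means growth inhibition above a set limit, 3 SD over mean compound inhibition, in both replicates, cut at about 43% in these data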;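 further: modified DeaD lifespan yeast strain shifted to restrictive glucose medium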); settings: OD615, 48 h, at 10 µM, stronger effect = higher value
[11] = viability gain of MRP-1-high H69AR cells under doxorubicin, pilot screen, MRP-1 activator project, CellTiter-Glo, duplicate (AID 807;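 active means viability increase at or above a cutoff of the median across tested compounds plus 3 SD, cut at about 8.5% in these data, passing the limit was not always enough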;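 further: compound pretreatment 18-22 h then 72 h combined with doxorubicin; 0% = doxorubicin alone and 100% = vehicle without doxorubicin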); settings: H69AR viability with doxorubicin, CellTiter-Glo luminescence; at 10 µM; stronger effect = higher value
[12] = growth suppression of PTEN-deleted HCT116, pilot screen, cell-based, HCT116 clonal line, CellTiter-Glo (AID 824;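 active means viability at or below 27.92% in each of two runs, the all-compound median minus 4 SD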;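 further: 0% = 20 µM Hyamine control and 100% = vehicle cell control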); settings: 60 h, at 10 µM, stronger effect = lower value
[13] = inhibitors of the yeast RAM network, pilot screen, dse1pr::URA3 reporter, 5-FOA selection (AID 869;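 active means inhibition over a set limit, the all-compound mean plus 3 SD, in both replicate runs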;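 further: 0% = DMSO wells with no growth and 100% = 10 µM 1-NA-PP1 with full growth; RAM network block rescues cells from 5-FOA so hits raise OD615 growth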); settings: S. cerevisiae dse1pr::URA3 5-FOA growth, OD615, 2 d; at 10 µM; stronger effect = higher value; strain carries analog-sensitive mutant Cbk1 kinase
[14] = RAM signaling pathway blockade in yeast – S. cerevisiae, Pdr1DBD-CYC8 efflux-inhibited sensitized strain, primary screen (AID 1298;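 active means RAM network inhibition above 8.4% in each of two replicates, 3 SD over the compound average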;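 further: 0% = DMSO untreated cells without growth and 100% = 10 µM 1-NA-PP1 full growth; higher means more yeast growth rescued from 5-FOA killing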); settings: S. cerevisiae cbk1-as DSE1-URA3 strain, 5-FOA growth OD615, 2 d; at 50 µM; stronger effect = higher value
[15] = growth suppression of beta-catenin knockout HCT116, pilot screen, human colon tumor cells (AID 823;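 active means cell viability at or below a set limit in both duplicate runs, the limit being the all-compound median minus 4 SD, cut at about 23% in these data, passing the limit was not always enough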;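 further: 0% = wells killed by 20 µM Hyamine and 100% = untreated DMSO cell wells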); settings: CellTiter-Glo, 60 h, at 10 µM, stronger effect = lower value
[16] = H69AR cells + 2 uM doxorubicin, measured here: viability with 2 uM doxorubicin, stronger effect = lower value
[17] = H69AR cells, compound alone cytotoxicity

Receptor tyrosine-protein kinase erbB-2 (Homo sapiens), sequence (P04626 whole entry, looked up): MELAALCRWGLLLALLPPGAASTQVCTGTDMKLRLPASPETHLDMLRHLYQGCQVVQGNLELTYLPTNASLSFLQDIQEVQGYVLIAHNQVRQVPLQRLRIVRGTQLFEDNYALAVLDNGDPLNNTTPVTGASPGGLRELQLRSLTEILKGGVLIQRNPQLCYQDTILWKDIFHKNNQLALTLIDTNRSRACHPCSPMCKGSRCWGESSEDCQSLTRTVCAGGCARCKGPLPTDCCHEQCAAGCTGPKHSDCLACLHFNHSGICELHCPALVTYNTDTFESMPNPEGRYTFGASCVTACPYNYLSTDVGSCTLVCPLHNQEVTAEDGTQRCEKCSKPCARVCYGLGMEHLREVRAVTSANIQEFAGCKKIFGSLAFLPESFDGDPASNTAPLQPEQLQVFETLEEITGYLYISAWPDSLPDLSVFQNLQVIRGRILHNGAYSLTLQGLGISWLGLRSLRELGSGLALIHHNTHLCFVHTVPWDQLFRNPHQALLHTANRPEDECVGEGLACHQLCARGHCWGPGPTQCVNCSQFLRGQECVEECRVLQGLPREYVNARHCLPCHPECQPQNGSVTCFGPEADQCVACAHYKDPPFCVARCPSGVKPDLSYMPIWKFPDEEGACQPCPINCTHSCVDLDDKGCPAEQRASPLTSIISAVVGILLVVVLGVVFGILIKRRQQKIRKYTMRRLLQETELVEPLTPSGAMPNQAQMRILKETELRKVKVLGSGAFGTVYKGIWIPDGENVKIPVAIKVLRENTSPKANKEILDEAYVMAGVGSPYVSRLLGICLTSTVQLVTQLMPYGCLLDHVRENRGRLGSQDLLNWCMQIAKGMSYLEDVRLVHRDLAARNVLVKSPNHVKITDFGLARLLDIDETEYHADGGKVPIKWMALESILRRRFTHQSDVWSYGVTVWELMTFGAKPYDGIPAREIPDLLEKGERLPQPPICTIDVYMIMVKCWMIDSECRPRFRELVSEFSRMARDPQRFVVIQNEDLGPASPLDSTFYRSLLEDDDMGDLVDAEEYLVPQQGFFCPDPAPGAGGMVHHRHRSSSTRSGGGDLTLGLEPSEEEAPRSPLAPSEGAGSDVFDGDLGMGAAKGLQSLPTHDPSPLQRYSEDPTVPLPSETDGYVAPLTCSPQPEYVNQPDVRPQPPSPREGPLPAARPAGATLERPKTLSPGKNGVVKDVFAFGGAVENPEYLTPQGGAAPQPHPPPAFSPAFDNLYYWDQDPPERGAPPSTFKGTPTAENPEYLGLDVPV

Structure (SMILES) | viability [1] [%] | Her2 level [2] | viability [3] | viability [4] | viability [5] | differential viability (reversal) ([6]; H69AR cells + 2 uM doxorubicin) | viability [6, 16] [%] | viability [6, 17] [%] | inhibition [7] | inhibition [8] | growth inhibition [9] | growth inhibition [10] | viability increase [11] | viability [12] | inhibition [13] | RAM network inhibition [14] | viability [15]
COc1ccc(C(C(=O)NC2CCCCC2)N2CCC3(CC2)OCCO3)cc1 (stereo not drawn) | 86 | 98% (inactive) | 86% (inactive) | 114% (inactive) | 100% (inactive) | 6.97% (inactive) | 93.5 | 100 | -7.81% (inactive) | 5.71% (inactive) | -7.27% (inactive) | -6.88% (inactive) | -2.42% (inactive) | 88.8% (inactive) | 2.62% (inactive) | 2.77% (inactive) | –
Cc1ccc(S(=O)(=O)C(C#N)c2nc3ccccc3nc2N2CCCCC2)cc1 (stereo not drawn) | 124 | 99.5% (inactive) | 124% (inactive) | 71.6% (inactive) | 92% (inactive) | -2.64% (inactive) | 94.7 | 92 | -6.13% (inactive) | 3.65% (inactive) | -26.9% (inactive) | 6.8% (inactive) | -3.74% (inactive) | – | 2.7% (inactive) | 5.83% (inactive) | 93.8% (inactive)
COc1ccc(NC(=O)CC2Sc3ncnn3C2=O)cc1 (stereo not drawn) | 109 | 80.5% (inactive) | 109% (inactive) | 88.3% (inactive) | 111% (inactive) | 27% (inactive) | 83.5 | 111 | 0.77% (inactive) | 4% (inactive) | – | 22.2% (inactive) | -3.8% (inactive) | 104% (inactive) | 1.05% (inactive) | 6.37% (inactive) | 95.2% (inactive)
O=C1NC(=O)C(CC(=O)N(Cc2ccco2)C2(C(=O)NC3CCCC3)CCCCC2)N1 (stereo not drawn) | 99.5 | 116% (inactive) | 99.5% (inactive) | 106% (inactive) | 92.6% (inactive) | -1.5% (inactive) | 94.1 | 92.6 | -7.95% (inactive) | -6.51% (inactive) | -7.63% (inactive) | -4.51% (inactive) | -3.06% (inactive) | 89% (inactive) | 0.975% (inactive) | -0.51% (inactive) | –
CC(=O)NCC(=O)N(Cc1ccco1)C1(C(=O)NC2CCCCC2)CCCCC1 | 140 | 93% (inactive) | 140% (inactive) | 103% (inactive) | 90.9% (inactive) | 2.67% (inactive) | 88.3 | 90.9 | -9.59% (inactive) | 2.7% (inactive) | -7.64% (inactive) | 2.32% (inactive) | -5.15% (inactive) | 90% (inactive) | 2.22% (inactive) | -0.72% (inactive) | –
O=C(Cn1ncc2c1-c1ccccc1OC2)N1CCc2ccccc21 | 83.5 | 100% (inactive) | 83.5% (inactive) | 96.2% (inactive) | 84.3% (inactive) | -0.91% (inactive) | 85.2 | 84.3 | 0.51% (inactive) | -5.33% (inactive) | – | -6.7% (inactive) | -0.77% (inactive) | 88.4% (inactive) | -0.23% (inactive) | 6.41% (inactive) | 93.4% (inactive)
Cc1ccc(C(=O)CSc2n[nH]c(-c3ccco3)n2)cc1C | 106 | 104% (inactive) | 106% (inactive) | 99.2% (inactive) | 101% (inactive) | -3.95% (inactive) | 105 | 101 | -4.68% (inactive) | -4.67% (inactive) | -13.8% (inactive) | 3.79% (inactive) | – | 107% (inactive) | 0.765% (inactive) | 0.94% (inactive) | 101% (inactive)
CC(=O)c1cccc(NC(=O)CCNS(=O)(=O)c2cccc3nsnc23)c1 | 86 | 78% (inactive) | 86% (inactive) | 95.6% (inactive) | 106% (inactive) | 11.8% (inactive) | 94.5 | 106 | -6.58% (inactive) | 6.19% (inactive) | -5.2% (inactive) | -11% (inactive) | -2.11% (inactive) | 93.5% (inactive) | 1.73% (inactive) | 2% (inactive) | –
C/C=C/COC(=O)c1[nH]c2c(c1C)C(=O)CC(c1ccc(N(C)C)cc1)C2 (stereo not drawn) | 92 | 94% (inactive) | 92% (inactive) | 62.4% (inactive) | – | -30.1% (inactive) | 72.1 | 41.9 | 2% (inactive) | 49.8% (active) | -10.2% (inactive) | -9.05% (inactive) | -2.69% (inactive) | 66.6% (inactive) | 1.9% (inactive) | 4.88% (inactive) | 60.6% (inactive)
CCN1CCN(c2ncnc3c2cnn3-c2ccc(C)cc2C)CC1 | 85.5 | 96% (inactive) | 85.5% (inactive) | 99.8% (inactive) | 73.7% (inactive) | – | – | – | -6.4% (inactive) | 7.7% (inactive) | -5.99% (inactive) | -11% (inactive) | -6.88% (inactive) | 81.6% (inactive) | 0.395% (inactive) | 0.63% (inactive) | 85.1% (inactive)
